For seven molecules, AC50 and outcome results are on record in PubChem BioAssay (EPA / NIEHS).

The source made the active and inactive calls. How the source made its calls: active means hit-call score of the fitted dose curve at least 0.9, where 1 is the maximum; inactive means score below 0.9.

Assay [1] can be described thus: ATG_CRE_CIS: Attagene CIS-FACTORIAL HepG2 Assay for human cAMP Responsive Element (CRE) binding protein 3 (AID 2282926). As to conditions: HepG2 CRE cis-reporter, Attagene multiplexed mRNA; actives raise or lower the signal. The method in brief:
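Assay format: transient reporter transfection of HepG2, 24 h treatment, total RNA isolation with DNase I step. Reporter abundance read by fluorescence after PCR and capillary separation; DMSO-normalised gain or loss fitting.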

Assay [2] has as its target CCAAT/enhancer-binding protein beta (Homo sapiens) (UniProt P17676). The experiment in a line: ATG_C_EBP_CIS: Attagene CIS-FACTORIAL HepG2 Assay for human CCAAT/Enhancer Binding Protein (C/EBP) beta (AID 2282927). As to conditions: HepG2 Attagene cis-factorial transcription factor reporter; actives raise or lower the signal. The method in brief: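 Endogenous C/EBPb-driven reporter transcripts measured in transfected human HepG2 cells at 24 h via RT-PCR and capillary electrophoresis of labelled fragments. Activity fitted in both directions relative to DMSO baseline.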

Assay [3] can be described thus: ATG_CMV_CIS: Attagene CIS-FACTORIAL HepG2 Assay for human CMV (Internal Marker) (AID 2282928).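 Further: endpoint acts as a background internal control marker rather than a target.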 As to conditions: HepG2 CMV promoter reporter, transcription factor profiling; actives raise or lower the signal. The method in brief:
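24 h chemical treatment, HepG2 with transient multi-reporter transfection; RNA → oligo(dT) RT → PCR → 6-FAM extension → HpaI digest → CE fluorescence. Bidirectional fit, DMSO negative control.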

Assay [4] can be described thus: ATG_DR4_LXR_CIS: Attagene CIS-FACTORIAL HepG2 Assay for human Liver X Receptor (LXR), DR4 submotif (AID 2282929). As to conditions: HepG2 Attagene DR4 cis-reporter, mRNA transcription; actives raise or lower the signal. The method in brief: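 HepG2 cells transiently transfected with cis-promoter-driven multiplexed reporter units (DR4 element) were dosed for 24 h. Reporter mRNA was quantified by RT-PCR, fluorescent primer extension, HpaI digestion and capillary electrophoresis; bidirectional fitting versus DMSO baseline.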

The nature of assay [5]: ATG_AP_1_CIS: Attagene CIS-FACTORIAL HepG2 Assay for human Activator Protein 1 (AP-1) (AID 2282931). As to conditions: HepG2 Attagene cis-factorial AP-1 reporter mRNA; actives raise or lower the signal. In short, it runs like this: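 HepG2 cells transiently transfected with cis-element-driven multiplex reporter units; 24 h compound exposure. Reporter mRNA quantified by RT-PCR, FAM-labelled fragments resolved by capillary electrophoresis; bidirectional fit versus DMSO baseline.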

Assay [6] can be described thus: ATG_BRE_CIS: Attagene CIS-FACTORIAL HepG2 Assay for human Bone Morphogenetic Protein (BMP) Response Element (BRE) (AID 2282933). The conditions noted are these: HepG2 BMP response element reporter, Attagene transcription factor profiling; actives raise or lower the signal. The method in brief: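 Read-out: reporter mRNA induction quantified by RT-PCR and capillary electrophoresis after 24 h chemical exposure of transfected HepG2 cells. Endogenous factor activity on the BMP response element; gain or loss fitted against DMSO baseline.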

In assay [7] the target is Retinoic acid receptor alpha (Homo sapiens) (UniProt P10276). The assay can be described thus: ATG_DR5_RAR_CIS: Attagene CIS-FACTORIAL HepG2 Assay for human Retinoic Acid Receptor Alpha (RARE), DR5 submotif (AID 2282934).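 On AC50: reporter responds to endogenous RAR alpha beta and gamma in HepG2 not RARA alone.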 The conditions noted are these: HepG2 Attagene cis-factorial RARE DR5 reporter, mRNA; actives raise or lower the signal. In short, it runs like this: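 Reporter transcripts from a DR5-regulated unit, measured via RT-PCR plus capillary electrophoresis, reflect endogenous RAR activity in transiently transfected human HepG2 liver cells. Exposure lasted 24 h; gain or loss of signal scored against DMSO.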
Chain of Retinoic acid receptor alpha (Homo sapiens) (P10276 whole entry, looked up): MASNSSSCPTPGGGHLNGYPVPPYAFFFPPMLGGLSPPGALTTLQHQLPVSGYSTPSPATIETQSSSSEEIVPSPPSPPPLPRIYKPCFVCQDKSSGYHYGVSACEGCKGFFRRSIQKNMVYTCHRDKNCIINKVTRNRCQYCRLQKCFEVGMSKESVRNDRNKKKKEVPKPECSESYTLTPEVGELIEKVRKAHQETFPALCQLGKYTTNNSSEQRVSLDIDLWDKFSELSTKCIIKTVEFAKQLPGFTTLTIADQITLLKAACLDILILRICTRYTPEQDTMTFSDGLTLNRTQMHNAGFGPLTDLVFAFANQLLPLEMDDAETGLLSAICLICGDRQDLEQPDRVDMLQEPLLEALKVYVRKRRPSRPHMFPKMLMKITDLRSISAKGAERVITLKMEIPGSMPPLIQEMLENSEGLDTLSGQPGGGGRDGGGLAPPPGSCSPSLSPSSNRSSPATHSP

Assay [8] addresses Transcription factor E2F1 (Homo sapiens) (UniProt Q01094). The experiment in a line: ATG_E2F_CIS: Attagene CIS-FACTORIAL HepG2 Assay for human E2F Transcription Factor 1 (AID 2282935). As to conditions: HepG2 Attagene cis-reporter, E2F reporter RNA transcripts; actives raise or lower the signal. In short, it runs like this: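 Fluorescent RT-PCR products, digested with HpaI for 2 h at 37 C, are separated by capillary electrophoresis. Source RNA comes from transfected HepG2 cultures treated for 24 h.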

A short description of assay [9]: ATG_E_Box_CIS: Attagene CIS-FACTORIAL HepG2 Assay for human Enhancer Box (E-box) (AID 2282936). The conditions noted are these: HepG2 E-box cis-reporter transcription, actives raise or lower the signal. In short, it runs like this:
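Fluorescent reporter fragments separated by capillary electrophoresis gave the signal; mRNA came from HepG2 cells transfected with cis-element reporters and treated 24 h. Curves fitted bidirectionally relative to DMSO controls.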

Assay [10] can be described thus: ATG_M_61_CIS: Attagene CIS-FACTORIAL HepG2 Assay for M61 Transcription Factor (Internal Marker) (AID 2282937). As to conditions: HepG2 Attagene CIS-FACTORIAL M61 internal marker reporter; actives raise or lower the signal. The method in brief:
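HepG2 cells transiently transfected with cis-element-driven multiple reporter transcription units, dosed for 24 h. Reporter mRNA measured by RT-PCR, 6-FAM primer-extension labelling, HpaI digestion and capillary electrophoresis; bidirectional fit versus DMSO baseline.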

The nature of assay [11]: ATG_EGR_CIS: Attagene CIS-FACTORIAL HepG2 Assay for human Early Growth Response 1 (EGR1) (AID 2282938). As to conditions: HepG2 Attagene CIS-FACTORIAL EGR reporter mRNA; actives raise or lower the signal. The method in brief:
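HepG2 cells transiently transfected with cis-promoter-driven multiplexed reporter transcription units; reporter mRNA measured 24 h after compound dosing by RT-PCR, 6-FAM primer extension, HpaI digestion and capillary electrophoresis. Bidirectional fit versus DMSO baseline.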

Assay [12] in a line: ATG_M_19_CIS: Attagene CIS-FACTORIAL HepG2 Assay for M19 Transcription Factor (Internal Marker) (AID 2282939). The conditions noted are these: HepG2 Attagene CIS-FACTORIAL M19 internal marker reporter; actives raise or lower the signal. In short, it runs like this: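 Readout: fluorescent reporter-transcript fragments by capillary electrophoresis after RT-PCR. Human HepG2 liver cells carried transfected MRTU constructs reporting endogenous transcription-factor activity; exposure 24 h. Gain or loss of signal fitted relative to DMSO.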

Assay [13] is described as follows: ATG_ERE_CIS: Attagene CIS-FACTORIAL HepG2 Assay for Estrogen Response Element (ERE) (AID 2282940). The conditions noted are these: HepG2 ERE cis-reporter, Attagene RNA transcript; actives raise or lower the signal. In short, it runs like this:
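Readout: reporter mRNA induction by RT-PCR, FAM-labelled primer extension, HpaI digestion and capillary electrophoresis, 24 h after dosing transfected HepG2 cells. Endogenous transcription factors act on cis-element-regulated reporters. Gain or loss fitted against DMSO.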

Assay [14] in a line: ATG_Ets_CIS: Attagene CIS-FACTORIAL HepG2 Assay for human Erythroblast Transformation Specific (ETS) (AID 2282941). The conditions noted are these: HepG2 ETS cis-reporter transcription, actives raise or lower the signal. The method in brief: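 Cis-regulated reporter mRNA induction in HepG2 (transient transfection), 24 h exposure, RT-PCR plus capillary electrophoresis detection; DMSO serves as negative control and baseline.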

Assay [15] has as its target Hepatocyte nuclear factor 3-beta (Homo sapiens) (UniProt Q9Y261). The experiment in a line: ATG_FoxA2_CIS: Attagene CIS-FACTORIAL HepG2 Assay for human Forkhead box A2 (FOXA2) (AID 2282942). The conditions noted are these: HepG2 cis-reporter transcription factor activity, 24 h; actives raise or lower the signal. In short, it runs like this: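 HepG2 cells transiently transfected with multiple cis-regulated reporter transcription units, dosed for 24 h. Reporter mRNA measured by RT-PCR, 6-FAM labelling, HpaI digestion and capillary electrophoresis; bidirectional fitting against DMSO baseline.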

A short description of assay [16]: ATG_FoxO_CIS: Attagene CIS-FACTORIAL HepG2 Assay for human Forkhead box O (FoxO) (AID 2282943). As to conditions: HepG2 Attagene cis-reporter, FoxO element, mRNA; actives raise or lower the signal. In short, it runs like this:
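Endogenous transcription factor activity read from multiplexed cis-promoter reporter transcripts in transiently transfected HepG2, 24 h after dosing. Reporter RNA measured via RT-PCR plus capillary electrophoresis of FAM-labeled products; gain or loss relative to DMSO.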

A short description of assay [17]: ATG_GLI_CIS: Attagene CIS-FACTORIAL HepG2 Assay for human Zinc Finger Protein GLI1 (AID 2282945). As to conditions: HepG2, Attagene cis-factorial reporter mRNA, GLI element; actives raise or lower the signal. The method in brief: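 Bidirectional curve fits relative to DMSO, using reporter mRNA levels from RT-PCR plus capillary electrophoresis. Cells were HepG2 transiently carrying cis-regulated reporter constructs, harvested 24 h after dosing.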

The target of assay [18] is Aryl hydrocarbon receptor (Homo sapiens) (UniProt P35869). The experiment in a line: ATG_Ahr_CIS: Attagene CIS-FACTORIAL HepG2 Assay for human Aryl Hydrocarbon Receptor (Ahr) (AID 2282930). The conditions noted are these: HepG2 AhR cis-factorial reporter transcription; actives raise or lower the signal. In short, it runs like this: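 Reporter mRNA levels, quantified by RT-PCR and fluorescent capillary electrophoresis, reflect endogenous AhR transcriptional activity in HepG2 cells carrying transfected cis-promoter reporter constructs. Readout at 24 h post-dose; gain or loss fitted against DMSO baseline.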
Chain of Aryl hydrocarbon receptor (Homo sapiens) (P35869 whole entry, looked up): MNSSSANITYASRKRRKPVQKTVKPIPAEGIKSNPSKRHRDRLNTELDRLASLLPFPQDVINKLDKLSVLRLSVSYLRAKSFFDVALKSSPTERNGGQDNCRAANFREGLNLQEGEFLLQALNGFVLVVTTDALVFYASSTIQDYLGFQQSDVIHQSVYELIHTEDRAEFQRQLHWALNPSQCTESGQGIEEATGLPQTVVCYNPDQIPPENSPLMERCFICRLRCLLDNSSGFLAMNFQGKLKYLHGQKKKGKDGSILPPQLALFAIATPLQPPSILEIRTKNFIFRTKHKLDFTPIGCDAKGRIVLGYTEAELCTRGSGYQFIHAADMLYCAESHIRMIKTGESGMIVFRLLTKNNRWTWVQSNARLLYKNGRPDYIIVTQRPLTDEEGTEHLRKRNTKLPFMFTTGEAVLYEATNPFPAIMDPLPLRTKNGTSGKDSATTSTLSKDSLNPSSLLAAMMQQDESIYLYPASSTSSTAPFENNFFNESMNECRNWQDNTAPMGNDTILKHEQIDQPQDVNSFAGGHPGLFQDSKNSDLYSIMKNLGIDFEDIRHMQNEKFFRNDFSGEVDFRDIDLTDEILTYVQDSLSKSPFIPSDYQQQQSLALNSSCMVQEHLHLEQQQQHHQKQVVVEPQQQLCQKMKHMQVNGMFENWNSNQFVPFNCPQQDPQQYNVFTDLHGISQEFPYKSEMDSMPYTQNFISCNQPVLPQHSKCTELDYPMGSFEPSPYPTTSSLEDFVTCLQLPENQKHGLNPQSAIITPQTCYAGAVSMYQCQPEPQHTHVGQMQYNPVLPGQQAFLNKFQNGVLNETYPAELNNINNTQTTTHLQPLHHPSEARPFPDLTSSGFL

The nature of assay [19]: ATG_AP_2_CIS: Attagene CIS-FACTORIAL HepG2 Assay for human Activator Protein 2 (AP-2) (AID 2282932). As to conditions: HepG2 AP-2 cis-reporter, Attagene transcription factor profiling; actives raise or lower the signal. The method in brief: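 Transiently transfected HepG2 cells are exposed to chemical for 24 h. Reporter transcripts are then measured as fluorescence following RT-PCR and capillary separation, and gain- or loss-of-signal is fitted relative to DMSO.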

The nature of assay [20]: ATG_GATA_CIS: Attagene CIS-FACTORIAL HepG2 Assay for human GATA Binding Protein (AID 2282944). As to conditions: HepG2 GATA cis-element reporter, Attagene multiplex mRNA; actives raise or lower the signal. The method in brief: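 Read-out: fluorescent reporter mRNA fragments resolved by capillary electrophoresis after RT-PCR. Human liver HepG2 cells carried transiently transfected cis-regulated reporter constructs; chemicals incubated 24 h; gain or loss of signal fitted relative to DMSO.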

Chain of Transcription factor E2F1 (Homo sapiens) (Q01094 whole entry, looked up): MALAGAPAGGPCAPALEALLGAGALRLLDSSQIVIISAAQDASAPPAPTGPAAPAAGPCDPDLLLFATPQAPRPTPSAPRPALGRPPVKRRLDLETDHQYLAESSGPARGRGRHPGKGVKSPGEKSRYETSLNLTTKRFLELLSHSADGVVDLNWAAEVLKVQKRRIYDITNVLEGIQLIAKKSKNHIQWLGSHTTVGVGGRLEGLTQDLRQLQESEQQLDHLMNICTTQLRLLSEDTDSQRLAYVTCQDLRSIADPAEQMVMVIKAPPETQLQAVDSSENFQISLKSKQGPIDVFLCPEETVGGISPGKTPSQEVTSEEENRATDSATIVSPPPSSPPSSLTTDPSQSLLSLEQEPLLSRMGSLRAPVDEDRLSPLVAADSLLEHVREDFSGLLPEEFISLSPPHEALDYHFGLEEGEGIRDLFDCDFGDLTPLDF
Chain of CCAAT/enhancer-binding protein beta (Homo sapiens) (P17676 whole entry, looked up, the tested form may be a part): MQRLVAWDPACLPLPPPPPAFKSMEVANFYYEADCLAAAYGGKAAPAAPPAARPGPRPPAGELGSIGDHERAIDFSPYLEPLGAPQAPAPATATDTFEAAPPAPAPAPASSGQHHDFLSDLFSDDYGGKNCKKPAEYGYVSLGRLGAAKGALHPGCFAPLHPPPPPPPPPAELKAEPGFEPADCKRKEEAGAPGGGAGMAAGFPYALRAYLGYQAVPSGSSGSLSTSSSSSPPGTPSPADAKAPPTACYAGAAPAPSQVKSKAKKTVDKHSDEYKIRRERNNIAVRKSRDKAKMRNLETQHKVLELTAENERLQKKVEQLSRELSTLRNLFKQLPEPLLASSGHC
Chain of Hepatocyte nuclear factor 3-beta (Homo sapiens) (Q9Y261 whole entry, looked up): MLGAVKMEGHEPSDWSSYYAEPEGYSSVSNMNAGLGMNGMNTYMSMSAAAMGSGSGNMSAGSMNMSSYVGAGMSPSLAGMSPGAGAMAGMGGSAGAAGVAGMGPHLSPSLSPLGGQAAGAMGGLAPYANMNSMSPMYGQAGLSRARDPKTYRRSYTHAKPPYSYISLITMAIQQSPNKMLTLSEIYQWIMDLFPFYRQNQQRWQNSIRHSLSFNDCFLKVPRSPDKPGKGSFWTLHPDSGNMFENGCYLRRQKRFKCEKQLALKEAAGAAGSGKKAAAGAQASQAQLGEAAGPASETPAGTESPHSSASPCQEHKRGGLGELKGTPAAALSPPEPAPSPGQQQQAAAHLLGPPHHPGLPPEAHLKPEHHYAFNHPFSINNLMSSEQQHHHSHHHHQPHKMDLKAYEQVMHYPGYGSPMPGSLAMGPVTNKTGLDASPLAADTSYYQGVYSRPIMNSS

`Nc1ccc(N)c(Cl)c1`: the concentration at half-maximal activity (AC50) – broadly, the concentration giving half of the maximal activity seen – was 49.6 µM (active) in [1]; 9.98 µM (active) in assay [3]; 18.1 µM (active) in assay [5]; 33.4 µM (active) in assay [7]; 33.5 µM (active) in assay [9]; 2.65 µM (active) in [13]. In addition, the outcome in assay [2], in assay [4], in [6], in [8], in [10] and in assay [11] was inactive. Also, the result in assay [12], in assay [14], in assay [15], in assay [16] and in [17] was inactive.
Regarding `CCCCCCCCCCOS(=O)(=O)O`, the molecule was called inactive in assay [1], in [2], in assay [3], in [18], in assay [5] and in assay [19]. Moreover, the molecule was called inactive in assay [6], in assay [8], in assay [9], in assay [10], in assay [11] and in assay [12]. In addition, the result in assay [13], in assay [14], in [15], in [16], in assay [20] and in assay [17] was inactive. In assay [7], the AC50 is 61.3 µM (active).
For the molecule `CCN(CCC#N)c1ccc(N=Nc2c(Cl)cc([N+](=O)[O-])cc2Cl)cc1`, the call in assay [1], in assay [2], in [3], in assay [18], in [19] and in assay [6] was inactive. Further, the call in assay [7], in assay [8], in [9], in assay [10], in [11] and in assay [12] was inactive. Besides, the call in assay [13], in assay [14], in assay [15], in [16], in [20] and in assay [17] was inactive. For the same molecule, the AC50 in [5] is 27 µM (active).
In the case of `C=CC(C)(C)C`, the call in assay [1], in [2], in [3], in assay [18], in assay [5] and in [19] was inactive. For the same molecule, the result in assay [6], in assay [7], in assay [8], in [9], in assay [10] and in [11] was inactive. Further, the result in assay [12], in assay [13], in [14], in [15], in assay [20] and in assay [17] was inactive.
Consider `Cc1ccc(C(C)c2ccc(C)c(C)c2)cc1C`, for which the molecule was called inactive in assay [1], in assay [2], in assay [18], in assay [19], in assay [6] and in [7]. The molecule was called inactive in [8], in assay [9], in [10], in assay [12], in assay [13] and in assay [14]. The call in [15], in assay [16] and in assay [20] was inactive. Moreover, the AC50 is 40.9 µM (active) in assay [3], 48.7 µM (active) in [5] and 146 µM (active) in [17].
On to `C=CC(C)(CCC=C(C)C)OC(=O)C(C)C` (stereo not given), for which the molecule was called inactive in assay [1], in [2], in assay [4], in assay [7], in [8] and in assay [10]. Also, the result in assay [11], in [12], in [14], in assay [15], in [16] and in assay [17] was inactive. Also, the AC50 in assay [3] was 141 µM (active); in [5] it was 146 µM (active); in [13] it was 32.1 µM (active).
For the molecule `COC(=O)c1ccc2cc(C(=O)OC)ccc2c1`, the result in assay [1], in [2], in assay [3], in [18], in assay [5] and in assay [19] was inactive. For the same molecule, the molecule was called inactive in [6], in [7], in assay [8], in [9], in assay [10] and in [11]. Besides, the outcome in assay [12], in [13], in assay [14], in assay [15], in assay [16] and in [20] was inactive. Besides, the molecule was classed as inactive in assay [17].
